# Measurements as given in PubChem BioAssay AID584 (National Center for Advancing Translational Sciences (NCATS), 2007).
# Hit rate of the full screen: of about 71,000 compounds, about 65 (0.09%) were called active. The entries come from a sample that favours actives as a whole. Unmarked numbers belong to inactive results. The call rests on the fitted dose curve; in most records, active means well fitted curve in the direction sought with a large enough effect; inconclusive means small, poorly fitted or top-dose-only effect; inactive means flat fitted curve, though single readings scatter.
# Biological target: Beta-lactamase (Escherichia coli (strain K12)) (UniProt P00811)
# Sequence (P00811 whole entry, looked up): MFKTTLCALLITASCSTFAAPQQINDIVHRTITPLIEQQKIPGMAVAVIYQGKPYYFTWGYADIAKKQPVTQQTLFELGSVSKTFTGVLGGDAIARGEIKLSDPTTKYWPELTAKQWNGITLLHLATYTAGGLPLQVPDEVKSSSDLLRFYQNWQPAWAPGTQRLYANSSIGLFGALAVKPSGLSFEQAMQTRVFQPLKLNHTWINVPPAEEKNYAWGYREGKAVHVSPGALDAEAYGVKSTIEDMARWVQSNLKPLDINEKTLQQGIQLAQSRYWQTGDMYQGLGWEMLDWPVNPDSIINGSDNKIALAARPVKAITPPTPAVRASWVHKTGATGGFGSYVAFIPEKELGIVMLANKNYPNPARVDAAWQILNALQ
# Assay: Promiscuous and Specific Inhibitors of AmpC Beta-Lactamase (assay with detergent)
# Details: purified AmpC, nitrocefin hydrolysis with detergent; series mostly up to 28.7 µM; activity change, negative = inhibition: at the top concentration
# Experimental: NIH Molecular Libraries Screening Centers Network [MLSCN]
# NIH Chemical Genomics Center [NCGC]
# PI Name: Shoichet, Brian K.
# This aggregation profiling approach exploits the sensitivity of aggregate formation to detergent. Inhibition of b-lactamase is measured in the presence and absence of 0.01% Triton X-100. This particular assay had the prescence of 0.01% Triton X-100. See Pubchem assay "Promiscuous and Specific Inhibitors of AmpC Beta-Lactamase (assay without detergent)" for related screen. Compounds that inhibit only in the absence of detergent are considered likely promiscuous aggregators.
# A screen of 1,030 compounds was performed in Brian Shoichet's lab in 96-well format. AmpC activity was measured by following the absorbance at 480 nm. Nitrocefin is a chromogenic substrate: while nitrocefin is yellow (lmax 390 nm), the product of its hydrolysis is red (lmax 486 nm, 17,000 M-1). AmpC beta lactamase was provided by Brian Shoichet and Brian Feng, UCSF.
# NCGC Assay Protocol Summary:
# 20 mM phosphate buffer, pH 7.0
# Triton X-100: No Detergent screen: 0.0001%, Detergent screen: 0.01%.
# Buffer in columns 3 and 4 as negative control (no enzyme).
# 5.3 nM AmpC in columns 1, 2, 5-48. Titration of UCSF compound 9 control (from 10 mM, then 1:2) pin-transferred to column 2. Column 1 is neutral (100% activity).
# Six uL of reagents were dispensed to 1536-well Greiner black clear bottom plates. Compounds and controls (23 nL) were transferred via Kalypsys PinTool. The plates were incubated for 15 min at room temperature, and then 2 uL of 800 uM solution of nitrocefin was added to start the reaction. The plates were immediately transferred to and read every 20 seconds for 4 min on ViewLux (Perkin-Elmer) High-throughput CCD imager using 480 nm absorbance protocol. During dispense, reagent bottles were kept submerged into 4 deg C water bath.
# Keywords: NIH Roadmap, MLSCN, MLI, MLSMR, qHTS, NCGC, AmpC Beta-Lactamase, Aggregation
# On the % scale 0 is the no-effect control and ±100 the full control effect; potency means the concentration at half of the fitted maximal effect.
Structure (SMILES),Potency,"activity change, negative = inhibition"
COC(=O)c1ccc(S(=O)(=O)c2ccc(C(=O)OC)s2)s1,,-1.11%
CCOc1c(N2CCCCC2)c(=O)c1=O,,10.1%
CCCCn1nnnc1NCc1cc(OC)c(OC)c(OC)c1,,-0.286%
Cn1c(=O)c(-c2ccccc2)nc2cnc(N3CCNCC3)nc21,,-2.9%
c1ccc(Nc2n[nH]nc2-c2ccccc2)cc1,,-5.69%
Cc1ccsc1-c1nc(CSCC(=O)NCCN2CCCC2)c(C)o1,,-5.81%
CCCNC(=O)C1CC(=O)N(c2ccc(OCC(=O)Nc3cccc(C)c3C)cc2)C1 (stereo not given),,10.2%
CC(C)c1cc(CN(C)C)c(O)c(C(C)(C)C)c1,,-4.5% [at 5.75 µM]
CCOC(=O)C(C(=O)OCC)C(C#N)c1ccccc1 (stereo not given),,14.3%
Cc1ccc2cc3cc(C(=O)N4CCCCCC4)oc3nc2c1,,-1.31%
COc1ccccc1OCCOc1ccc(/C=N/n2cnnc2)cc1,,7.14%
CC[C@@](O)(C(=O)O)c1cc2n(c(=O)c1CO)Cc1cc3ccccc3nc1-2,,-3.6% [at 5.75 µM]
CCOC(=O)c1sc(=S)n2c1[nH]c(=O)c1ccc(C(=O)OC)cc12,,30.9%
c1nnc2c3c4c(sc3ncn12)CCC4,,2.4%
Cc1cc(C(=O)O)ccc1[N+](=O)[O-],,8.6%
COc1ccc(-c2noc(COc3ccc(Cl)c(C)c3)n2)cc1,,8.41%
C[C@@H](C(=O)Nc1ccc2ccccc2c1)[C@@H]1C[C@@]1(C)[C@@H](NC(=O)c1cccnc1)c1ccccc1,,-2.3%
COc1ccc(CCNc2ncnc3nc[nH]c23)cc1OC,,5.99%
CCON=C1C(C)(C)C(C)(C)C(C)(C)C1(C)C,,-1.9% [at 5.75 µM]
CCNC(=O)N1CCNC(=O)C1CC(=O)Nc1ccc(C(=O)OCC)cc1 (stereo not given),,-4.34%
c1csc(CN2CCN(Cc3cccs3)C2c2cccs2)c1,,3.14%
CC(=O)Oc1cccc(N2C(=O)CC(Nc3ccc(N4CCOCC4)cc3)C2=O)c1 (stereo not given),,-7.46%
CCS(=O)(=O)N1CCCC(C(=O)NCCCN(C)Cc2ccccc2)C1 (stereo not given),,-2.63%
Cc1ccc(Cn2nnc3c(=O)n(CC(=O)N4CCCCC4)cnc32)cc1,,-3.82%
Cn1nc(-c2ccc(Cl)cc2)c2cc(C(=O)NCc3ccco3)sc21,,12.3%
N#Cc1ccccc1-c1ccc2ncnc(NCc3cccnc3)c2c1,,0.3%
O=C(c1ccccc1-c1ccccc1)N1CCOCC1,,-4.93%

Structure (SMILES),Potency,"activity change, negative = inhibition"
Cc1cc(N2C(=O)c3ccc(C(=O)NCc4ccccc4)cc3C2=O)no1,,-2.37%
CCCCCCn1c(CN2CCCC(C)C2)nc2c1c(=O)n(C)c(=O)n2C (stereo not given),,-7.21%
COc1ccc2[nH]cc(CCNc3cc(-c4ccccc4CN(C)C)ncn3)c2c1,,9.4%
O=C1c2oc3ccccc3c(=O)c2C(c2cccc(O)c2)N1c1ccccn1 (stereo not given),,9.36%
CC(=NCc1ccco1)C1=C(O)c2ccccc2C1=O,,4.06%
CCn1c(=O)cc(SCC(=O)NCc2ccc3c(c2)OCO3)c2ccccc21,,2.33%
COC(=O)CNS(=O)(=O)c1ccc(Cc2ccc(S(=O)(=O)NCC(=O)OC)cc2)cc1,,11.4%
O=S(=O)(c1ccc(OCC(O)CN2CCN(c3ccccc3Cl)CC2)cc1)N1CCOCC1 (stereo not given),,2.31%
NC(=NC(=O)c1ccccc1)C1=C(O)CCC1=O,,14%
COc1cc(C2C(C(=O)Nc3ccc(F)cc3)=C(C)Nc3nc(CCCO)nn32)cc(OC)c1OC (stereo not given),,9.75%
CCOc1cc(C(=O)N2CCc3cc(OC)c(OC)cc3C2)ccc1OC(F)F,,-2.69%
Cc1ccn2cc(-c3nonc3C)cc2c1,,13.7%
COc1ccc2[nH]c(=O)c(CN(Cc3nnnn3CCc3ccccc3)CC3CCCO3)cc2c1 (stereo not given),,23.3%
COc1ccc(OC)c(C2N(c3ccccn3)C(=O)C3CCCN32)c1 (stereo not given),,-2.28%
COc1ccc(C)cc1NC(=O)CSc1nc(SC)ns1,,-4.47%
CC(C)N(C(=O)COC(=O)c1ccccc1C(=O)N1CCN(c2ccc(F)cc2)CC1)C(C)C,,9.33%
O=C(CSc1nnc(-c2ccco2)o1)NCC(=O)c1ccccc1,,-2.2%
COc1cccc2sc(Nc3nc(C)c(C(C)=O)s3)nc12,,-2.42%
O=C(C1CCC(C(=O)N2CCCC2)CC1)N1CCCC1 (stereo not given),,-2.96%
C=C(C)COc1ccc(-c2n[nH]c(C)c2-c2ccccc2OC)c(O)c1,,3.39%
Cc1ccc(Oc2ccc(N)cc2)cc1,,-6.72%
Cc1ccc(CNC(=O)CN2CCN(Cc3ccc(Cl)cc3)C2=O)cc1,,-1.23%
CC(=O)N1[C@H](C)C=C[C@]1(Cc1ccccc1)C(=O)NCc1ccccn1,,13.8%
NCCNCC1CCNCC1,,-0.8% [at 5.75 µM]
O=C(CCn1c(=O)oc2ccccc21)Nc1ccon1,,2.22%
COc1ccccc1CN1CC2(CCN(S(=O)(=O)c3ccccc3)CC2)C1,,-1%
O=C(Nc1ccc(NC(=O)c2cccs2)cn1)c1ccco1,,2.68%

Structure (SMILES),Potency,"activity change, negative = inhibition"
O=C(CCCCn1c(=O)[nH]c2ccccc2c1=O)NCc1ccc2c(c1)OCO2,,14.5%
O=C(CN(CC1CCCO1)C(=O)CNS(=O)(=O)c1ccccc1)NCc1ccccc1 (stereo not given),,1.85%
NC(=O)c1ccc(OC[C@H](O)CN2CC=C(c3ccc(F)cc3)CC2)cc1,,-3.1%
CCn1c(CSc2ncccn2)nnc1SCC(=O)N1c2ccccc2CC1C (stereo not given),,0.00583%
Cc1ccc(C2(c3ccc(C)cc3)NC(=O)N(Cc3c(C)noc3C)C2=O)cc1,,-4.23%
Cc1ccc(S(=O)(=O)N2CCC(C(=O)N[C@@H](C)C(=O)NCc3ccccc3)CC2)cc1,,-0.931%
COC(=O)c1ccccc1NC(=O)CSc1ccccn1,,0.234%
CC(=O)N1CCc2cc(S(=O)(=O)Nc3ccccc3N3CCN(C)CC3)ccc21,,11.9%
CC(=O)Oc1ccc(C(=O)Nc2nccs2)cc1,,9.77%
O=C(c1cccc(S(=O)(=O)N2CCOCC2)c1)N1CCOCC1,,7.65%
O=C(NC12CC3CC(CC(C3)C1)C2)N1CCCC(CO)C1 (stereo not given),,-4.1%
O=C(C(NS(=O)(=O)c1cccc2nsnc12)c1ccccc1)N1CCN(c2ccccn2)CC1 (stereo not given),,-0.797%
COc1ccccc1CNc1ncnc2ccc(-c3c(C)noc3C)cc12,,10.9%
CC1=CC(=O)C2=C(C)C[C@H](O)[C@@H]3[C@@H](OC(=O)[C@H]3C)[C@H]12,,0.4%
O=C(Nc1ccccc1)N(Cc1cccnc1)Cc1ccco1,,-3.39%
Cc1ccc(-c2ccc(=O)n(CC(=O)NCCCN3CCCCC3)n2)cc1,,-2.99%
C=CCOc1ccc(C2/C(=C(\O)c3c(C)[nH]c(C(=O)OC)c3C)C(=O)C(=O)N2CCN(C)C)cc1 (stereo not given),,-1.73%
CC(C)CCNC(=O)CN(C(=O)Cn1nnc(-c2ccc(F)cc2)n1)C1CCCC1,,15.1%
O=C(c1cccs1)N1CCCC(c2nc(-c3ccc(F)cc3)no2)C1 (stereo not given),,-1.33%
O/N=C1\CC2(Cc3nonc31)OCCO2,,-0.261%
Cc1cccc(N2CCN(C(c3ccccc3)c3nnnn3CC3CCCO3)CC2)c1C (stereo not given),,-2.94%
O=C(c1ccco1)N1CCC[C@@]2(CCN(Cc3nccs3)C2)C1,,-4.4%
CC(C)(C)NC(=O)C(c1ccncc1)N(C(=O)CNC(=O)c1ccco1)c1ccc2c(c1)OCO2 (stereo not given),,-3.56%
O=C(Oc1cccnc1)c1cc2ccccc2oc1=O,10 µM (active),
COc1ccc2oc(=O)c(C(=O)O)cc2c1,,-3.06%
O=C1c2ccccc2C(Nc2ccc3c(c2)OCCO3)N1Cc1ccco1 (stereo not given),,5.99%
C=CCNC(=O)c1ccc(C)c(Br)c1,,-2.92%

Structure (SMILES),Potency,"activity change, negative = inhibition"
O=C(NCc1ccccn1)Nc1ccc(F)cc1,,-0.221%
O=C(Nc1ccccc1)N[C@H]1C[C@H](C(=O)O)Nc2cc(Cl)cc(Cl)c21,,-2.4%
CCOC(=O)N1CCN(C(=O)c2n[nH]c(=O)c3ccccc23)CC1,,0.673%
c1ccc2nc(C3=NCCN3)cnc2c1,,-0.2%
CCS(=O)(=O)n1nc(-c2ccccc2)nc1SCc1ccccc1,,-2.9%
COc1ccc(S(=O)(=O)N2CCCC(C(=O)N3CCN(C)CC3)C2)cc1C (stereo not given),,0.3%
O=c1[nH]c(=O)n([C@H]2C[C@H](O)[C@H](CO)O2)cc1Br,,-1.6%
O=C(NCc1ccccn1)c1cc2ccccc2oc1=O,,-3.08%
COC(=O)[C@@]1(Cc2ccc(OC)cc2)[C@H]2c3cc(C(=O)N4CCCC4)n(Cc4ccc(C(F)(F)F)nc4)c3C[C@H]2CN1C(=O)c1ccccc1,,-0.9%
CCN(CC(=O)NC(C)C)C(=O)CCNC(=O)c1ccc(Cl)cc1,,-4.89%
COCC(C)NC(=O)c1ccc(Cl)c(Cl)c1 (stereo not given),,-5.24%
O=C(Nc1ccccc1F)c1cc(S(=O)(=O)N2CCCCC2)cs1,,-3.84%
CCOC(=O)c1ccc(N2C(=O)CC(N3CC(C)OC(C)C3)C2=O)cc1 (stereo not given),,-3.59%
CCn1c(NCCc2ccc(OC)c(OC)c2)nc2c1c(=O)n(C)c(=O)n2C,,-1.87%
CCC(=O)Nc1ccc2c(c1)nc(CCN1CCN(C)CC1)n2C,,-3.74%
COC(=O)c1ccc(NC(=O)CSc2nnc(-c3ccncc3)n2C)cc1,,12.1%
Cc1noc(C)c1-c1nccc(N2CCOCC2)n1,,0.7%
CCOC(=O)C1C(=O)C=C(c2ccc(OC)cc2)CC1c1ccco1 (stereo not given),,-3.67%
CC(C)(C)n1nnnc1C(c1ccc2ncccc2c1)N1CCSCC1 (stereo not given),,-3.81%
CC(C)CC(=O)N=C1SC2CS(=O)(=O)CC2N1CCc1ccccc1 (stereo not given),,2.35%
O=C(CSc1nc2ccccc2o1)N1CCN(c2ccc(Cl)cc2)CC1,,-1.31%
COC(=O)Cn1c(=NC(=O)CSCC(=O)Nc2cc(C)on2)sc2ccccc21,,7.05%
CC12CN(Cc3ccccc3)CC(C)(CN(Cc3ccccc3)C1)C2=NO,,6.05%
CCc1nnc(NC(=O)c2ccc(S(=O)(=O)NC3CCCCC3)cc2)s1,,10.1%
